Measured values from the supplement of paper PMC7261846.
± gives the uncertainty stated by the source.

System: Candida albicans SNY425 biofilm
Assay: biofilm OD600 with compound plus antifungal (OD600 (absorbance)); higher = more biofilm remaining
[1] = assay detail: disruption of 24-h mature biofilm (compound + antifungal for a second 24 h)
[2] = assay detail: sustained inhibition (compound + antifungal during 90-min adherence and 24-h growth)

Row | Compound | biofilm OD600 [1] | biofilm OD600 [2]
1 | CC(NC(=O)C(Cc1ccccc1)NC(=O)OCc1ccccc1)C(=O)CF (configuration not stated) + CC[C@H](C)C[C@H](C)CCCCCCCCC(=O)N[C@H]1C[C@@H](O)[C@@H](NCCN)NC(=O)[C@@H]2[C@@H](O)CCN2C(=O)[C@H]([C@H](O)CCN)NC(=O)[C@H]([C@H](O)[C@@H](O)c2ccc(O)cc2)NC(=O)[C@@H]2C[C@@H](O)CN2C(=O)[C@H]([C@@H](C)O)NC1=O [caspofungin] (first compound 12.5 µM) | 0.3 ± 0.005 | 0.185 ± 0.0046
2 | CC(C)C[C@H](NC(=O)[C@H]1O[C@@H]1C(=O)O)C(=O)NCCCCN=C(N)N + OC(Cn1cncn1)(Cn1cncn1)c1ccc(F)cc1F [fluconazole] (first compound 12.5 µM) | 0.255 ± 0.012 | 0.149 ± 0.0057
3 | COC(=O)C[C@H](NC(=O)[C@H](C)NC(=O)[C@@H](NC(=O)OCc1ccccc1)C(C)C)C(=O)CF + CC[C@H](C)C[C@H](C)CCCCCCCCC(=O)N[C@H]1C[C@@H](O)[C@@H](NCCN)NC(=O)[C@@H]2[C@@H](O)CCN2C(=O)[C@H]([C@H](O)CCN)NC(=O)[C@H]([C@H](O)[C@@H](O)c2ccc(O)cc2)NC(=O)[C@@H]2C[C@@H](O)CN2C(=O)[C@H]([C@@H](C)O)NC1=O [caspofungin] (first compound 12.5 µM) | 0.296 ± 0.011 | 0.177 ± 0.0034
4 | CC(NC(=O)C(Cc1ccccc1)NC(=O)OCc1ccccc1)C(=O)CF (configuration not stated) + C[C@@H]1[C@H](O)[C@@H](C)/C=C/C=C/C=C/C=C/C=C/C=C/C=C/[C@H](O[C@@H]2O[C@H](C)[C@@H](O)[C@H](N)[C@@H]2O)C[C@@H]2O[C@](O)(C[C@@H](O)C[C@@H](O)[C@H](O)CC[C@@H](O)C[C@@H](O)CC(=O)O[C@H]1C)C[C@H](O)[C@H]2C(=O)O [amphotericin B] (first compound 12.5 µM) | 0.307 ± 0.0094 | 0.185 ± 0.005
5 | CC(C)C[C@@H](C=O)NC(=O)[C@H](CC(C)C)NC(=O)[C@H](CC(C)C)NC(=O)OCc1ccccc1 + OC(Cn1cncn1)(Cn1cncn1)c1ccc(F)cc1F [fluconazole] (first compound 12.5 µM) | 0.277 ± 0.0062 | 0.148 ± 0.0097
6 | O=C[C@@H]1CCCN1C(=O)[C@@H]1CCCN1C(=O)OCc1ccccc1 [Z-Prolyl-prolinal] + OC(Cn1cncn1)(Cn1cncn1)c1ccc(F)cc1F [fluconazole] (first compound 12.5 µM) | 0.247 ± 0.013 | 0.0978 ± 0.0091
7 | COC(=O)N[C@H](C(=O)N[C@@H](Cc1ccccc1)[C@@H](O)CN(Cc1ccc(-c2ccccn2)cc1)NC(=O)[C@@H](NC(=O)OC)C(C)(C)C)C(C)(C)C [atazanavir] + C[C@@H]1[C@H](O)[C@@H](C)/C=C/C=C/C=C/C=C/C=C/C=C/C=C/[C@H](O[C@@H]2O[C@H](C)[C@@H](O)[C@H](N)[C@@H]2O)C[C@@H]2O[C@](O)(C[C@@H](O)C[C@@H](O)[C@H](O)CC[C@@H](O)C[C@@H](O)CC(=O)O[C@H]1C)C[C@H](O)[C@H]2C(=O)O [amphotericin B] (first compound 12.5 µM) | 0.286 ± 0.013 | 0.213 ± 0.0068
8 | CCC(C)[C@H](NS(=O)(=O)c1cccc2ccccc12)C(=O)N[C@H](C=O)Cc1c[nH]c2ccccc12 (some centres not stated) + CC[C@H](C)C[C@H](C)CCCCCCCCC(=O)N[C@H]1C[C@@H](O)[C@@H](NCCN)NC(=O)[C@@H]2[C@@H](O)CCN2C(=O)[C@H]([C@H](O)CCN)NC(=O)[C@H]([C@H](O)[C@@H](O)c2ccc(O)cc2)NC(=O)[C@@H]2C[C@@H](O)CN2C(=O)[C@H]([C@@H](C)O)NC1=O [caspofungin] (first compound 12.5 µM) | 0.253 ± 0.01 | 0.18 ± 0.0089
9 | CCOC(=O)[C@H](CCc1ccccc1)N[C@@H](C)C(=O)N1CCC[C@H]1C(=O)O [Enalapril] + CC[C@H](C)C[C@H](C)CCCCCCCCC(=O)N[C@H]1C[C@@H](O)[C@@H](NCCN)NC(=O)[C@@H]2[C@@H](O)CCN2C(=O)[C@H]([C@H](O)CCN)NC(=O)[C@H]([C@H](O)[C@@H](O)c2ccc(O)cc2)NC(=O)[C@@H]2C[C@@H](O)CN2C(=O)[C@H]([C@@H](C)O)NC1=O [caspofungin] (first compound 12.5 µM) | 0.266 ± 0.012 | 0.207 ± 0.011
10 | CCCCCCCCCC(=O)N[C@@H](CCCN=C(N)N)C(=O)N[C@H](C(=O)N[C@@H](CCCCN)C(=O)N[C@@H](CCCN=C(N)N)C(=O)CCl)C(C)C + CC[C@H](C)C[C@H](C)CCCCCCCCC(=O)N[C@H]1C[C@@H](O)[C@@H](NCCN)NC(=O)[C@@H]2[C@@H](O)CCN2C(=O)[C@H]([C@H](O)CCN)NC(=O)[C@H]([C@H](O)[C@@H](O)c2ccc(O)cc2)NC(=O)[C@@H]2C[C@@H](O)CN2C(=O)[C@H]([C@@H](C)O)NC1=O [caspofungin] (first compound 4 µM) | 0.18 ± 0.013 | 0.141 ± 0.018
11 | C[C@]1(Cn2ccnn2)[C@H](C(=O)O)N2C(=O)C[C@H]2S1(=O)=O [Tazobactam] + OC(Cn1cncn1)(Cn1cncn1)c1ccc(F)cc1F [fluconazole] (first compound 12.5 µM) | 0.283 ± 0.011 | 0.12 ± 0.0072
12 | CC(C)C[C@H](NC(=O)N[C@H](C(=O)N[C@@H](CCC(N)=O)C(=O)N[C@@H](C)C=O)[C@@H]1CCNC(=N)N1)C(=O)O [Elastatinal] + OC(Cn1cncn1)(Cn1cncn1)c1ccc(F)cc1F [fluconazole] (first compound 12.5 µM) | 0.249 ± 0.0066 | 0.16 ± 0.014
13 | CCCCC[C@H](CC(=O)NO)C(=O)N[C@H](C(=O)N1CCC[C@H]1CO)C(C)C [Actinonin] + C[C@@H]1[C@H](O)[C@@H](C)/C=C/C=C/C=C/C=C/C=C/C=C/C=C/[C@H](O[C@@H]2O[C@H](C)[C@@H](O)[C@H](N)[C@@H]2O)C[C@@H]2O[C@](O)(C[C@@H](O)C[C@@H](O)[C@H](O)CC[C@@H](O)C[C@@H](O)CC(=O)O[C@H]1C)C[C@H](O)[C@H]2C(=O)O [amphotericin B] (first compound 12.5 µM) | 0.255 ± 0.017 | 0.191 ± 0.0077
14 | O=C1Nc2ccc([N+](=O)[O-])cc2C1=O [5-Nitroisatin] + OC(Cn1cncn1)(Cn1cncn1)c1ccc(F)cc1F [fluconazole] (first compound 12.5 µM) | 0.249 ± 0.0083 | 0.107 ± 0.011
15 | NCC1CCC(C(=O)N[C@@H](Cc2ccccc2)C(=O)Nc2ccc(CC(=O)O)cc2)CC1 (some centres not stated) + CC[C@H](C)C[C@H](C)CCCCCCCCC(=O)N[C@H]1C[C@@H](O)[C@@H](NCCN)NC(=O)[C@@H]2[C@@H](O)CCN2C(=O)[C@H]([C@H](O)CCN)NC(=O)[C@H]([C@H](O)[C@@H](O)c2ccc(O)cc2)NC(=O)[C@@H]2C[C@@H](O)CN2C(=O)[C@H]([C@@H](C)O)NC1=O [caspofungin] (first compound 12.5 µM) | 0.26 ± 0.0081 | 0.191 ± 0.024
16 | CO[C@@H]1[C@H](OC(=O)/C=C/C=C/C=C/C=C/C(=O)O)CC[C@]2(CO2)[C@H]1[C@@]1(C)O[C@@H]1CC=C(C)C [Fumagillin] + OC(Cn1cncn1)(Cn1cncn1)c1ccc(F)cc1F [fluconazole] (first compound 12.5 µM) | 0.246 ± 0.013 | 0.117 ± 0.0056
17 | CCCC[C@@H](C=O)NC(=O)OC(C)(C)C + C[C@@H]1[C@H](O)[C@@H](C)/C=C/C=C/C=C/C=C/C=C/C=C/C=C/[C@H](O[C@@H]2O[C@H](C)[C@@H](O)[C@H](N)[C@@H]2O)C[C@@H]2O[C@](O)(C[C@@H](O)C[C@@H](O)[C@H](O)CC[C@@H](O)C[C@@H](O)CC(=O)O[C@H]1C)C[C@H](O)[C@H]2C(=O)O [amphotericin B] (first compound 12.5 µM) | 0.259 ± 0.011 | 0.188 ± 0.0076
18 | CC(C)CN(C[C@@H](O)[C@H](Cc1ccccc1)NC(=O)O[C@H]1CCOC1)S(=O)(=O)c1ccc(N)cc1 [amprenavir] + CC[C@H](C)C[C@H](C)CCCCCCCCC(=O)N[C@H]1C[C@@H](O)[C@@H](NCCN)NC(=O)[C@@H]2[C@@H](O)CCN2C(=O)[C@H]([C@H](O)CCN)NC(=O)[C@H]([C@H](O)[C@@H](O)c2ccc(O)cc2)NC(=O)[C@@H]2C[C@@H](O)CN2C(=O)[C@H]([C@@H](C)O)NC1=O [caspofungin] (first compound 12.5 µM) | 0.271 ± 0.014 | 0.201 ± 0.013
19 | Cc1cccc(C)c1OCC(=O)N[C@@H](Cc1ccccc1)[C@@H](O)C[C@H](Cc1ccccc1)NC(=O)[C@H](C(C)C)N1CCCNC1=O [lopinavir] + CC[C@H](C)C[C@H](C)CCCCCCCCC(=O)N[C@H]1C[C@@H](O)[C@@H](NCCN)NC(=O)[C@@H]2[C@@H](O)CCN2C(=O)[C@H]([C@H](O)CCN)NC(=O)[C@H]([C@H](O)[C@@H](O)c2ccc(O)cc2)NC(=O)[C@@H]2C[C@@H](O)CN2C(=O)[C@H]([C@@H](C)O)NC1=O [caspofungin] (first compound 12.5 µM) | 0.153 ± 0.0047 | 0.0941 ± 0.0079
20 | O=C1Nc2ccc([N+](=O)[O-])cc2C1=O [5-Nitroisatin] + CC[C@H](C)C[C@H](C)CCCCCCCCC(=O)N[C@H]1C[C@@H](O)[C@@H](NCCN)NC(=O)[C@@H]2[C@@H](O)CCN2C(=O)[C@H]([C@H](O)CCN)NC(=O)[C@H]([C@H](O)[C@@H](O)c2ccc(O)cc2)NC(=O)[C@@H]2C[C@@H](O)CN2C(=O)[C@H]([C@@H](C)O)NC1=O [caspofungin] (first compound 12.5 µM) | 0.255 ± 0.0081 | 0.156 ± 0.013
21 | CCCC[C@@H](C=O)NC(=O)[C@H](CC(C)C)NC(=O)OCc1ccccc1 [Calpeptin] + CC[C@H](C)C[C@H](C)CCCCCCCCC(=O)N[C@H]1C[C@@H](O)[C@@H](NCCN)NC(=O)[C@@H]2[C@@H](O)CCN2C(=O)[C@H]([C@H](O)CCN)NC(=O)[C@H]([C@H](O)[C@@H](O)c2ccc(O)cc2)NC(=O)[C@@H]2C[C@@H](O)CN2C(=O)[C@H]([C@@H](C)O)NC1=O [caspofungin] (first compound 12.5 µM) | 0.263 ± 0.0082 | 0.174 ± 0.0085
